Measured potencies and affinities stand elsewhere.
Tested on: Staphylococcus aureus
Settings: Concentration 20 uM; ASSAY_TEST Inhibition of Bacterial Growth; detection method Absorption (OD600); MEDIA CAMHB; plate type 384well; NBS; CORNING #3640; time 18 hr

SMILES	Inhibition [%]
CCOC(=O)N1CCC(=C2c3ccc(Cl)cc3CCc3cccnc32)CC1 [LORATADINE]	11.88
c1ccc2[nH]c(-c3cscn3)nc2c1 [THIABENDAZOLE]	9.35
CN(C)CCN(Cc1ccccc1)c1ccccn1.Cl [TRIPELENNAMINE HYDROCHLORIDE]	-12.77

Tested on: Escherichia coli
Settings: Concentration 20 uM; ASSAY_TEST Inhibition of Bacterial Growth; detection method Absorption (OD600); MEDIA CAMHB; plate type 384well; NBS; CORNING #3640; time 18 hr

SMILES	Inhibition [%]
COc1cc(C[C@@H](CO)[C@H](CO)Cc2ccc(O)c(OC)c2)ccc1O [(+)-SECOISOLARICIRESINOL]	-3.86
CCCCNC(=O)NS(=O)(=O)c1ccc(C)cc1 [TOLBUTAMIDE]	0.97
CC1=C(CC(=O)O)c2cc(F)ccc2/C1=C\c1ccc([S+](C)[O-])cc1 (stereo unspecified)	3.68
CC(C)(C)C(O)/C=C/c1ccc2c(c1)OCO2 (stereo unspecified) [STIRIPENTOL]	6.07
C[n+]1ccccc1/C=N/O.[Cl-] [PRALIDOXIME CHLORIDE]	4.53
Cc1sc(N)c(C(=O)c2cccc(C(F)(F)F)c2)c1C	-1.03
Nc1ccc2cn[nH]c2c1	5.89
CC(C)(C)NC[C@H](O)COc1nsnc1N1CCOCC1.O=C(O)/C=C\C(=O)O [TIMOLOL MALEATE]	1.71
CN(C)CCCN1c2ccccc2CCc2ccccc21.Cl [IMIPRAMINE HYDROCHLORIDE]	-1.44
Nc1c2c(nc3c1CCC3)CCCC2 [IPIDACRINE]	5.57
CN(C)CCCN1c2ccccc2CCc2ccc(Cl)cc21.Cl [CLOMIPRAMINE HYDROCHLORIDE]	7.04
CC(=O)O[C@]1(C(C)=O)CC[C@H]2[C@@H]3C[C@H](C)C4=CC(=O)CC[C@]4(C)[C@H]3CC[C@@]21C [MEDROXYPROGESTERONE ACETATE]	2
CCN(CC)CC(=O)Nc1c(C)cccc1C [LIDOCAINE]	-3.44
Nc1ccc(O)c(C(=O)O)c1 [MESALAMINE]	3.21
C/C=C1/[C@H]2C=C(C)C[C@]1(N)c1ccc(O)nc1C2	-0.02
O=C(NCCO[N+](=O)[O-])c1cccnc1 [NICORANDIL]	8.35
Cl.O=C(NCC1CCCCN1)c1cc(OCC(F)(F)F)ccc1OCC(F)(F)F (stereo unspecified)	-6.42
COc1cc2nc(N(C)CCCNC(=O)C3CCCO3)nc(N)c2cc1OC (stereo unspecified) [ALFUZOSIN]	-0.93
COc1ccc(CC2c3cc(OC)c(OC)cc3CC[N+]2(C)CCC(=O)OCCCCCOC(=O)CC[N+]2(C)CCc3cc(OC)c(OC)cc3C2Cc2ccc(OC)c(OC)c2)cc1OC.O=S(=O)(O)c1ccccc1 (stereo unspecified)	6.82
CN(C)CCCSc1ccccc1NC(=O)/C=C/c1ccccc1.Cl.O	3.24
CN(CCOc1ccc(NS(C)(=O)=O)cc1)CCc1ccc(NS(C)(=O)=O)cc1 [DOFETILIDE]	6.72
CN1CCC(=C2c3ccccc3CC(=O)c3sccc32)CC1.O=C(O)/C=C/C(=O)O [KETOTIFEN FUMARATE]	3.55
CN(C)c1nc(N(C)C)nc(N(C)C)n1 [ALTRETAMINE]	-2.16
CC(C)c1ccc2c(c1)c(SC(C)(C)C)c(CC(C)(C)C(=O)O)n2Cc1ccc(Cl)cc1	5.68
CC(C)NCC(O)c1ccc(NS(C)(=O)=O)cc1.Cl (stereo unspecified) [SOTALOL HYDROCHLORIDE]	5.97
NC(CO)(CO)CO.O=C(c1ccccc1)c1ccc2n1CCC2C(=O)O (stereo unspecified) [KETOROLAC TROMETHAMINE]	-3.99
c1ccc2[nH]c(-c3cscn3)nc2c1 [THIABENDAZOLE]	1.68
CN(C)CCN(Cc1ccccc1)c1ccccn1.Cl [TRIPELENNAMINE HYDROCHLORIDE]	7.66
